# Measurements reported in PubChem BioAssay (EPA / NIEHS).
# Activity calls are given as the source filed them. Rule for the calls: active = hit-call score of the fitted dose curve at least 0.9, where 1 is the maximum; inactive = score below 0.9.
# What was measured:
# [1] = ATG_CRE_CIS: Attagene CIS-FACTORIAL HepG2 Assay for human cAMP Responsive Element (CRE) binding protein 3 (AID 2282926); settings: HepG2 CRE cis-reporter, Attagene multiplexed mRNA; actives raise or lower the signal
# In short: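 Endogenous CRE-binding activity in HepG2 is reported through a cis-regulated transfected reporter. Following a day of exposure, mRNA levels are determined by reverse transcription PCR and fluorescent fragment analysis; fits run in both directions versus DMSO.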
# [2] = biological target: CCAAT/enhancer-binding protein beta (Homo sapiens) (UniProt P17676); assay: ATG_C_EBP_CIS: Attagene CIS-FACTORIAL HepG2 Assay for human CCAAT/Enhancer Binding Protein (C/EBP) beta (AID 2282927); settings: HepG2 Attagene cis-factorial transcription factor reporter; actives raise or lower the signal
# In short: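 Transiently transfected HepG2 (MRTU library, endogenous TF-driven promoters); 24 h dosing; total RNA → oligo(dT) RT → PCR → 6-FAM primer extension → HpaI digest → CE; fit bidirectionally vs DMSO.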
# [3] = ATG_CMV_CIS: Attagene CIS-FACTORIAL HepG2 Assay for human CMV (Internal Marker) (AID 2282928); settings: HepG2 CMV promoter reporter, transcription factor profiling; actives raise or lower the signal;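 note: endpoint acts as a background internal control marker rather than a target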
# In short: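 After transient transfection of HepG2 with reporter transcription units driven by cis-regulatory promoters, cells receive test chemical for 24 h. Labeled reporter amplicons, digested with HpaI, are sized and quantified by capillary electrophoresis against DMSO.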
# [4] = ATG_DR4_LXR_CIS: Attagene CIS-FACTORIAL HepG2 Assay for human Liver X Receptor (LXR), DR4 submotif (AID 2282929); settings: HepG2 Attagene DR4 cis-reporter, mRNA transcription; actives raise or lower the signal
# In short: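 Measures endogenous transcription factor activity via a DR4-driven reporter transcript in human HepG2 cells. Compounds incubated 24 h; mRNA quantified by RT-PCR and capillary electrophoresis, analysed as gain or loss of signal versus DMSO.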
# [5] = biological target: Aryl hydrocarbon receptor (Homo sapiens) (UniProt P35869); assay: ATG_Ahr_CIS: Attagene CIS-FACTORIAL HepG2 Assay for human Aryl Hydrocarbon Receptor (Ahr) (AID 2282930); settings: HepG2 AhR cis-factorial reporter transcription; actives raise or lower the signal
# In short: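 Read-out: reporter mRNA quantified by RT-PCR with fluorescent primer extension and capillary electrophoresis. Human HepG2 liver cells carried transfected cis-promoter reporter units and were exposed to chemical for 24 h; gain or loss fitted relative to DMSO.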
# [6] = ATG_AP_1_CIS: Attagene CIS-FACTORIAL HepG2 Assay for human Activator Protein 1 (AP-1) (AID 2282931); settings: HepG2 Attagene cis-factorial AP-1 reporter mRNA; actives raise or lower the signal
# In short: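 Bidirectional concentration-response fitting against DMSO controls. Underlying signal: reporter mRNA from cis-promoter constructs in transiently transfected HepG2, measured after 24 h by RT-PCR and capillary electrophoresis.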
# [7] = ATG_AP_2_CIS: Attagene CIS-FACTORIAL HepG2 Assay for human Activator Protein 2 (AP-2) (AID 2282932); settings: HepG2 AP-2 cis-reporter, Attagene transcription factor profiling; actives raise or lower the signal
# In short: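 HepG2 cells transiently transfected with cis-element reporter units and exposed for 24 h. Reporter mRNA measured by RT-PCR, FAM labelling, HpaI digestion and capillary electrophoresis. Changes in either direction fitted relative to DMSO.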
# [8] = ATG_BRE_CIS: Attagene CIS-FACTORIAL HepG2 Assay for human Bone Morphogenetic Protein (BMP) Response Element (BRE) (AID 2282933); settings: HepG2 BMP response element reporter, Attagene transcription factor profiling; actives raise or lower the signal
# In short: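 A HepG2 multiplex reporter system measured inducible reporter mRNA 24 h post-dosing. Detection: RT-PCR, 6-FAM primer extension, HpaI digestion, capillary electrophoresis. Activity fitted bidirectionally relative to DMSO.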
# [9] = biological target: Retinoic acid receptor alpha (Homo sapiens) (UniProt P10276); assay: ATG_DR5_RAR_CIS: Attagene CIS-FACTORIAL HepG2 Assay for human Retinoic Acid Receptor Alpha (RARE), DR5 submotif (AID 2282934); settings: HepG2 Attagene cis-factorial RARE DR5 reporter, mRNA; actives raise or lower the signal
# In short: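 Read-out: DR5-driven reporter transcript measured by RT-PCR, 6-FAM primer extension, HpaI digest and capillary electrophoresis. Human HepG2 liver cells carry transiently transfected cis-element reporter constructs; dosing lasts 24 h. Gain or loss of signal fitted against DMSO baseline.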
# [10] = biological target: Transcription factor E2F1 (Homo sapiens) (UniProt Q01094); assay: ATG_E2F_CIS: Attagene CIS-FACTORIAL HepG2 Assay for human E2F Transcription Factor 1 (AID 2282935); settings: HepG2 Attagene cis-reporter, E2F reporter RNA transcripts; actives raise or lower the signal
# In short: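 Endogenous E2F1 activity read through cis-promoter reporter units transfected into HepG2. After 24 h compound treatment, reporter mRNA measured by RT-PCR, HpaI digestion and capillary electrophoresis. Bidirectional fit versus DMSO.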
# [11] = ATG_E_Box_CIS: Attagene CIS-FACTORIAL HepG2 Assay for human Enhancer Box (E-box) (AID 2282936); settings: HepG2 E-box cis-reporter transcription, actives raise or lower the signal
# In short: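 HepG2 cells transiently transfected with multiplexed cis-element reporter units, dosed 24 h; reporter mRNA quantified by RT-PCR, 6-FAM labelling, HpaI digestion and capillary electrophoresis. E-box (USF1) signal fitted bidirectionally vs DMSO.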
# [12] = ATG_M_61_CIS: Attagene CIS-FACTORIAL HepG2 Assay for M61 Transcription Factor (Internal Marker) (AID 2282937); settings: HepG2 Attagene CIS-FACTORIAL M61 internal marker reporter; actives raise or lower the signal
# In short: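 Fluorescence from labelled cDNA fragments, separated by capillary electrophoresis, quantifies reporter induction. HepG2 cells bearing transiently transfected cis-promoter MRTUs were incubated with test chemical for 24 h; DMSO defined baseline for gain/loss fitting.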
# [13] = ATG_EGR_CIS: Attagene CIS-FACTORIAL HepG2 Assay for human Early Growth Response 1 (EGR1) (AID 2282938); settings: HepG2 Attagene CIS-FACTORIAL EGR reporter mRNA; actives raise or lower the signal
# In short: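 Cell-based multiplex transcription assay: HepG2 carrying transfected cis-element reporter units, 24 h chemical treatment. Fluorescence from capillary electrophoresis of RT-PCR products gives mRNA levels; fitting is bidirectional relative to DMSO.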
# [14] = ATG_M_19_CIS: Attagene CIS-FACTORIAL HepG2 Assay for M19 Transcription Factor (Internal Marker) (AID 2282939); settings: HepG2 Attagene CIS-FACTORIAL M19 internal marker reporter; actives raise or lower the signal
# In short: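 Chemical-treated HepG2 (24 h) with MRTU constructs; reporter transcripts detected by fluorescent RT-PCR fragment analysis on capillary electrophoresis. Internal background marker, DMSO as baseline.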
# [15] = biological target: Hepatocyte nuclear factor 3-beta (Homo sapiens) (UniProt Q9Y261); assay: ATG_FoxA2_CIS: Attagene CIS-FACTORIAL HepG2 Assay for human Forkhead box A2 (FOXA2) (AID 2282942); settings: HepG2 cis-reporter transcription factor activity, 24 h; actives raise or lower the signal
# In short: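 In transiently transfected human HepG2 cells, promoter-driven reporter mRNA levels after 24 h chemical exposure are determined via RT-PCR with capillary electrophoresis. DMSO serves as baseline for bidirectional fitting.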
# [16] = ATG_GATA_CIS: Attagene CIS-FACTORIAL HepG2 Assay for human GATA Binding Protein (AID 2282944); settings: HepG2 GATA cis-element reporter, Attagene multiplex mRNA; actives raise or lower the signal
# In short: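 Transfected cis-reporter HepG2 cells were treated with chemicals for 24 hours. Total RNA was then converted to cDNA, amplified with reporter-specific primers and analysed by fluorescent capillary electrophoresis, using DMSO-treated wells as baseline.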
# [17] = ATG_GLI_CIS: Attagene CIS-FACTORIAL HepG2 Assay for human Zinc Finger Protein GLI1 (AID 2282945); settings: HepG2, Attagene cis-factorial reporter mRNA, GLI element; actives raise or lower the signal
# In short: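 Transiently transfected HepG2 cells report endogenous transcription factor activity via cis-element-driven reporter units. After 24 h compound exposure, reporter mRNA was measured by RT-PCR with capillary electrophoresis; bidirectional fitting against DMSO baseline.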
# [18] = ATG_ERE_CIS: Attagene CIS-FACTORIAL HepG2 Assay for Estrogen Response Element (ERE) (AID 2282940); settings: HepG2 ERE cis-reporter, Attagene RNA transcript; actives raise or lower the signal
# In short: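 Human liver cells (HepG2) bearing transiently transfected, promoter-regulated reporter units were exposed 24 h. Reporter mRNA induction was detected by capillary electrophoresis of labelled RT-PCR products and fitted bidirectionally to DMSO.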
# [19] = ATG_Ets_CIS: Attagene CIS-FACTORIAL HepG2 Assay for human Erythroblast Transformation Specific (ETS) (AID 2282941); settings: HepG2 ETS cis-reporter transcription, actives raise or lower the signal
# In short: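 Human HepG2 hepatoma cells were transiently transfected with promoter-driven reporter constructs and treated for 24 hours. Reporter transcripts were quantified by RT-PCR with fluorescent primer extension; bidirectional curve fitting used DMSO as reference.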
# [20] = ATG_FoxO_CIS: Attagene CIS-FACTORIAL HepG2 Assay for human Forkhead box O (FoxO) (AID 2282943); settings: HepG2 Attagene cis-reporter, FoxO element, mRNA; actives raise or lower the signal
# In short: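 Read-out: fluorescence of 6-FAM-labelled reporter cDNA fragments resolved by capillary electrophoresis. Transiently transfected HepG2 cells were dosed for 24 h; activity fitted in both directions relative to DMSO controls.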
# Sequence of Hepatocyte nuclear factor 3-beta (Homo sapiens) (Q9Y261 whole entry, looked up): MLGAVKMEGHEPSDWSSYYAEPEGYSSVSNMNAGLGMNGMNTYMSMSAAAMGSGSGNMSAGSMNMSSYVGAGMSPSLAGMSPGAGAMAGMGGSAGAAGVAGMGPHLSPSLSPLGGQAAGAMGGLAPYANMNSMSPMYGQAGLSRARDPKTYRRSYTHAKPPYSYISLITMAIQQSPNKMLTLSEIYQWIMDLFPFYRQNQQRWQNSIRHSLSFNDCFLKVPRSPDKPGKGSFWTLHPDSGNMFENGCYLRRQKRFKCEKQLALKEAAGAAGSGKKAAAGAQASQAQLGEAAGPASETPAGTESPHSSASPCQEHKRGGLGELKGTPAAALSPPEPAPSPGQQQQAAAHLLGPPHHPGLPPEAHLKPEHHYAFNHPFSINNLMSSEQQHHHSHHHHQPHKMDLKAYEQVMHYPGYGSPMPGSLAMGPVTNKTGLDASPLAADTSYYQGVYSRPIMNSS
# Sequence of Transcription factor E2F1 (Homo sapiens) (Q01094 whole entry, looked up): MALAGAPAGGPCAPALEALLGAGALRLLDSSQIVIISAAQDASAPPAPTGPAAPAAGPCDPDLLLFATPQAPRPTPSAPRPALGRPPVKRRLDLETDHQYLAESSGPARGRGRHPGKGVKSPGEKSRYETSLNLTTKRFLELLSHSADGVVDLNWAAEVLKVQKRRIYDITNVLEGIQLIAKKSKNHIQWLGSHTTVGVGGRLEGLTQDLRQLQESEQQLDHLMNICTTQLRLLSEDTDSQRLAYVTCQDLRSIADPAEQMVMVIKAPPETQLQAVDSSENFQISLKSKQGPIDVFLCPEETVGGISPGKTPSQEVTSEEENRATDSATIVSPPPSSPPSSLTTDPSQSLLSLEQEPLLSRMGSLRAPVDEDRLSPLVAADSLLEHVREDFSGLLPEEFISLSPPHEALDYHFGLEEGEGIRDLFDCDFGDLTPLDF
# Sequence of Aryl hydrocarbon receptor (Homo sapiens) (P35869 whole entry, looked up): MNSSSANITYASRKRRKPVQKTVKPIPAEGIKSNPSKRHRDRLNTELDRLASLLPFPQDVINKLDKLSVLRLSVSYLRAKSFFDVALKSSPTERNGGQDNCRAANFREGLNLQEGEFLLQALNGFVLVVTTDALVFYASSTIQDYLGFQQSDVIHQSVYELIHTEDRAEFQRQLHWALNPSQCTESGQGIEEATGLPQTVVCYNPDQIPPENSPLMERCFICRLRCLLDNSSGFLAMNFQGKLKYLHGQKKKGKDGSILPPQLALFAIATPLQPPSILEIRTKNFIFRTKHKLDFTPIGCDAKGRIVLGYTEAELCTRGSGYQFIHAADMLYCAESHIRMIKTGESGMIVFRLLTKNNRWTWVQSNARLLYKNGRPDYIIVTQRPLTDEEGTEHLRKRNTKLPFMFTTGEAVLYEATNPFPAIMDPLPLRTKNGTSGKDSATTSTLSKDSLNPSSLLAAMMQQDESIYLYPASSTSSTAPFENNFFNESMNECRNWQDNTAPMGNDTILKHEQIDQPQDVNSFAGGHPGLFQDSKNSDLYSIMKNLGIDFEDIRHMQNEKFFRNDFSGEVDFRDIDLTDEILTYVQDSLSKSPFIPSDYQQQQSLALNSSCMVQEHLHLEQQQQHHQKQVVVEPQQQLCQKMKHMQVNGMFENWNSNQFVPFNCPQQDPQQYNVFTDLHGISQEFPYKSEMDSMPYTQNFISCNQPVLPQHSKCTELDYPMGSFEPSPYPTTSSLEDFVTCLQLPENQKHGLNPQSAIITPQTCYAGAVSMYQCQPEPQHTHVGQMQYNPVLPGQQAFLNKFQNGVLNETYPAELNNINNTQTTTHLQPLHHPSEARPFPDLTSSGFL
# Sequence of CCAAT/enhancer-binding protein beta (Homo sapiens) (P17676 whole entry, looked up): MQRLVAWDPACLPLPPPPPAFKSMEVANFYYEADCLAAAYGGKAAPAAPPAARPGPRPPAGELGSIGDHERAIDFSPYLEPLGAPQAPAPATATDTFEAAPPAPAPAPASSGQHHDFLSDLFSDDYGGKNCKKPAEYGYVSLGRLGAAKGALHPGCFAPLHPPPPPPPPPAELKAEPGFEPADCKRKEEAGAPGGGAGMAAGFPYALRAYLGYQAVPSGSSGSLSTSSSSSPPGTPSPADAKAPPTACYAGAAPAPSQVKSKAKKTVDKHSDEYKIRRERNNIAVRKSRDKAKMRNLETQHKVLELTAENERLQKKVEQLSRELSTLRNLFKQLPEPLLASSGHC
# Sequence of Retinoic acid receptor alpha (Homo sapiens) (P10276 whole entry, looked up): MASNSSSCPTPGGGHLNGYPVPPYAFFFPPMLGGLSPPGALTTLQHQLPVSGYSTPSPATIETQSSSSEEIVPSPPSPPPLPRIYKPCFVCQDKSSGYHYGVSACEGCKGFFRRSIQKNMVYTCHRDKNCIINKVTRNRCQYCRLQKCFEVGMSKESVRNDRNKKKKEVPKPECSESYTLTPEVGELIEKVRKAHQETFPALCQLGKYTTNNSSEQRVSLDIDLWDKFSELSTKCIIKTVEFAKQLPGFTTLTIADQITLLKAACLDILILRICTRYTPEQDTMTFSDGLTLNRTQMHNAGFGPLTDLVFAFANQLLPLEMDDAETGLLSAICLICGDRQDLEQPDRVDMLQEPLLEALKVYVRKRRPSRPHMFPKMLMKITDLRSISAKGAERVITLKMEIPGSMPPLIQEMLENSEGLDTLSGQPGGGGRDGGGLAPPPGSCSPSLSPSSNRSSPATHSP
compound,measurement,setting,value
O=C(O)CN(CCN(CC(=O)O)CC(=O)O)CCN(CC(=O)O)CC(=O)O,outcome,[1],inactive
same,outcome,[2],inactive
same,outcome,[3],inactive
same,outcome,[4],inactive
same,outcome,[5],inactive
same,outcome,[6],inactive
same,outcome,[7],inactive
same,outcome,[8],inactive
same,outcome,[9],inactive
same,outcome,[10],inactive
same,outcome,[11],inactive
same,outcome,[12],inactive
same,outcome,[13],inactive
same,outcome,[14],inactive
same,outcome,[15],inactive
same,outcome,[16],inactive
same,outcome,[17],inactive
O=C1OC2(c3cc(Br)c(O)c(Br)c3Oc3c2cc(Br)c(O)c3Br)c2c(Cl)c(Cl)c(Cl)c(Cl)c21,outcome,[1],inactive
same,outcome,[2],inactive
same,outcome,[3],inactive
same,outcome,[4],inactive
same,AC50,[5],15.1 µM (active)
same,outcome,[6],inactive
same,outcome,[7],inactive
same,outcome,[8],inactive
same,outcome,[10],inactive
same,outcome,[11],inactive
same,outcome,[12],inactive
same,AC50,[13],35 µM (active)
same,outcome,[14],inactive
same,AC50,[18],18.2 µM (active)
same,outcome,[19],inactive
same,outcome,[15],inactive
same,outcome,[20],inactive
same,outcome,[17],inactive
O=C1CCc2ccccc2O1,outcome,[1],inactive
same,outcome,[2],inactive
same,outcome,[3],inactive
same,outcome,[4],inactive
same,outcome,[5],inactive
same,outcome,[6],inactive
same,outcome,[7],inactive
same,outcome,[8],inactive
same,outcome,[10],inactive
same,outcome,[11],inactive
same,outcome,[12],inactive
same,outcome,[13],inactive
same,outcome,[14],inactive
same,outcome,[19],inactive
same,outcome,[15],inactive
same,outcome,[20],inactive
same,outcome,[16],inactive
same,outcome,[17],inactive
C[C@]12CC[C@H]3[C@@H](CCC4=CC(=O)CC[C@@]43C)[C@@H]1CC[C@@H]2C(=O)CO,outcome,[1],inactive
same,outcome,[2],inactive
same,outcome,[3],inactive
same,outcome,[4],inactive
same,outcome,[5],inactive
same,outcome,[6],inactive
same,outcome,[7],inactive
same,AC50,[8],100 µM (active)
same,outcome,[10],inactive
same,outcome,[11],inactive
same,outcome,[12],inactive
same,AC50,[13],55.9 µM (active)
same,outcome,[14],inactive
same,outcome,[19],inactive
same,outcome,[15],inactive
same,outcome,[20],inactive
same,outcome,[16],inactive
same,outcome,[17],inactive
OCCOCCOCCOCCO,outcome,[1],inactive
same,outcome,[2],inactive
same,outcome,[3],inactive
same,outcome,[4],inactive
same,AC50,[5],40.5 µM (active)
same,outcome,[6],inactive
same,outcome,[7],inactive
same,outcome,[8],inactive
same,outcome,[10],inactive
same,outcome,[11],inactive
same,outcome,[12],inactive
same,outcome,[13],inactive
same,outcome,[14],inactive
same,outcome,[18],inactive
same,outcome,[19],inactive
same,outcome,[15],inactive
same,outcome,[20],inactive
same,outcome,[16],inactive
same,outcome,[17],inactive
NCCCN1CCOCC1,outcome,[1],inactive
same,outcome,[2],inactive
same,outcome,[3],inactive
same,outcome,[4],inactive
same,outcome,[5],inactive
same,outcome,[6],inactive
same,outcome,[7],inactive
same,outcome,[8],inactive
same,outcome,[10],inactive
same,outcome,[11],inactive
same,outcome,[12],inactive
same,outcome,[13],inactive
same,outcome,[14],inactive
same,outcome,[18],inactive
same,outcome,[19],inactive
same,outcome,[15],inactive
same,outcome,[20],inactive
same,outcome,[16],inactive
same,outcome,[17],inactive
O=S(=O)(O)c1ccc(O)c2ncccc12,outcome,[1],inactive
same,outcome,[2],inactive
same,outcome,[3],inactive
same,outcome,[4],inactive
same,AC50,[5],37.5 µM (active)
same,outcome,[6],inactive
same,outcome,[7],inactive
same,outcome,[8],inactive
same,outcome,[10],inactive
same,outcome,[11],inactive
same,outcome,[12],inactive
same,outcome,[13],inactive
same,outcome,[14],inactive
same,outcome,[18],inactive
same,outcome,[19],inactive
same,outcome,[15],inactive
same,outcome,[20],inactive
same,outcome,[16],inactive
same,outcome,[17],inactive
